Assay results reported in the supplement of paper PMC8728848.
The entries come from a sample that favours the strongest signals as a whole.

Experiments:
Assay in all cases: glycan array binding signal (z-score within array); higher = stronger binding
Conditions in all cases: glycan notation: IUPAC condensed, linker removed
[1] = biological target: Fuc(a1-2)Gal(b1-3)GalNAc(b1-4)[Neu5Ac(a2-3)]Gal(b1-4)Glc
In short: (§1)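 The Consortium for Functional Glycomics database supplied 3228 glycan arrays, of which those lacking an available protein sequence were dropped. The binding signal, a within-array Z-score, was averaged across arrays of the same protein sequence and across linkers. Negative scores can be read as non-binding.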

[2] = biological target: Fuc(a1-2)Gal(b1-4)[Fuc(a1-3)]GlcNAc
In short: as §1

[3] = biological target: Fuc(a1-2)Gal(b1-4)[Fuc(a1-3)]GlcNAc(b1-3)Gal(b1-4)[Fuc(a1-3)]GlcNAc
In short: as §1

[4] = biological target: Fuc(a1-3)[Gal3S(b1-4)]GlcNAc
In short: as §1

[5] = biological target: Fuc(a1-3)[Gal3S(b1-4)]GlcNAc6S
In short: as §1

Gal(a1-3)Gal(b1-3)GlcNAc = biological target: Gal(a1-3)Gal(b1-3)GlcNAc
In short: as §1

[6] = biological target: Gal(a1-3)Gal(b1-4)[Fuc(a1-3)]GlcNAc
In short: as §1

Gal(a1-3)GalNAc = biological target: Gal(a1-3)GalNAc
In short: as §1

Gal3S(b1-4)Glc = biological target: Gal3S(b1-4)Glc
In short: as §1

Gal3S6S(b1-4)GlcNAc = biological target: Gal3S6S(b1-4)GlcNAc
In short: as §1

Gal4S6S(b1-4)GlcNAc = biological target: Gal4S6S(b1-4)GlcNAc
In short: as §1

GlcNAc3Prop(b1-4)GlcNAc = biological target: GlcNAc3Prop(b1-4)GlcNAc
In short: as §1

Kdn(a2-3)Gal(b1-4)GlcNAc = biological target: Kdn(a2-3)Gal(b1-4)GlcNAc
In short: as §1

[7] = biological target: Man(a1-2)Man(a1-3)[Man(a1-2)Man(a1-6)]Man(a1-6)[Man(a1-2)Man(a1-2)Man(a1-3)]Man
In short: as §1

Neu5Ac(a2-3)Gal = biological target: Neu5Ac(a2-3)Gal
In short: as §1

[8] = biological target: Neu5Ac(a2-3)Gal(b1-3)GalNAc(b1-4)[Neu5Ac(a2-3)]Gal(b1-4)Glc
In short: as §1

[9] = biological target: Neu5Ac(a2-3)Gal(b1-3)GlcNAc6S
In short: as §1

[10] = biological target: Neu5Ac(a2-3)Gal(b1-3)[Neu5Ac(a2-3)Gal(b1-4)]GlcNAc
In short: as §1

[11] = biological target: Neu5Ac(a2-3)Gal(b1-4)GlcNAc(b1-2)Man(a1-3)[GlcNAc(b1-2)Man(b1-4)GlcNAc(b1-2)Man(a1-6)]Man(b1-4)GlcNAc(b1-4)GlcNAc
In short: as §1

[12] = biological target: Neu5Ac(a2-3)Gal(b1-4)GlcNAc6S
In short: as §1

[13] = biological target: Neu5Ac(a2-3)Gal6S(b1-4)[Fuc(a1-3)]GlcNAc
In short: as §1

[14] = biological target: Neu5Ac(a2-3)[GalNAc(b1-4)]Gal(b1-4)GlcNAc
In short: as §1

[15] = biological target: Neu5Ac(a2-3)[Neu5Ac(a2-6)]GalNAc
In short: as §1

[16] = biological target: Neu5Ac(a2-6)Gal(b1-4)GlcNAc(b1-3)Gal(b1-4)[Fuc(a1-3)]GlcNAc(b1-3)Gal(b1-4)[Fuc(a1-3)]GlcNAc
In short: as §1

[17] = biological target: Neu5Ac(a2-6)GalNAc(b1-4)GlcNAc
In short: as §1

[18] = biological target: Neu5Ac9Ac(a2-6)Gal(b1-4)GlcNAc
In short: as §1

[19] = biological target: Neu5Gc(a2-3)Gal(b1-4)GlcNAc
In short: as §1

Fuc(a1-2)Gal(b1-4)Glc = biological target: Fuc(a1-2)Gal(b1-4)Glc
In short: as §1

Fuc(a1-2)Gal(b1-4)Glc6S = biological target: Fuc(a1-2)Gal(b1-4)Glc6S
In short: as §1

[20] = biological target: Fuc(a1-2)[GalNAc(a1-3)]Gal(b1-3)GlcNAc
In short: as §1

[21] = biological target: Fuc(a1-3)[Gal(b1-4)]GlcNAc(b1-4)Gal(b1-4)[Fuc(a1-3)]GlcNAc
In short: as §1

Gal(a1-2)Gal = biological target: Gal(a1-2)Gal
In short: as §1

[22] = biological target: Gal(a1-3)Gal(b1-4)GlcNAc(b1-3)GalNAc
In short: as §1

Gal(a1-4)Gal(b1-4)Glc = biological target: Gal(a1-4)Gal(b1-4)Glc
In short: as §1

[23] = biological target: Gal(a1-4)Gal(b1-4)GlcNAc(b1-3)Gal(b1-4)Glc
In short: as §1

[24] = biological target: Gal(b1-3)GlcNAc(b1-3)Gal(b1-3)GlcNAc
In short: as §1

[25] = biological target: Gal(b1-4)GlcNAc(a1-6)Gal(b1-4)GlcNAc
In short: as §1

Gal3S(b1-3)GalNAc = biological target: Gal3S(b1-3)GalNAc
In short: as §1

Gal3S(b1-4)GlcNAc = biological target: Gal3S(b1-4)GlcNAc
In short: as §1

[26] = biological target: Neu5Ac(a2-3)Gal(b1-3)GalNAc
In short: as §1

[27] = biological target: Neu5Ac(a2-3)Gal(b1-3)GalNAc6S
In short: as §1

[28] = biological target: Neu5Ac(a2-3)Gal(b1-3)GlcNAc(b1-3)GalNAc
In short: as §1

[29] = biological target: Neu5Ac(a2-3)Gal(b1-3)[Fuc(a1-4)]GlcNAc(b1-3)Gal(b1-3)[Fuc(a1-4)]GlcNAc
In short: as §1

[30] = biological target: Neu5Ac(a2-3)Gal(b1-3)[Neu5Ac(a2-6)]GalNAc
In short: as §1

[31] = biological target: Neu5Ac(a2-3)Gal(b1-4)GlcNAc(b1-6)[Neu5Ac(a2-3)Gal(b1-3)]GalNAc
In short: as §1

Neu5Ac(a2-6)GalNAc = biological target: Neu5Ac(a2-6)GalNAc
In short: as §1

[32] = biological target: Neu5Ac(a2-6)GlcNAc(b1-4)GlcNAc
In short: as §1

[33] = biological target: Neu5Gc(a2-3)Gal(b1-4)[Fuc(a1-3)]GlcNAc
In short: as §1

B1: MIC1 (Toxoplasma gondii), O00834 (protein)
chain: MGQALFLTVLLPVLFGVGPEAYGEASHSHSPASGRYIQQMLDQRCQEIAAELCQSGLRKMCVPSSRIVARNAVGITHQNTLQWRCFDTASLLESNQENNGVNCVDDCGHTIPCPGGVHRQNSNHATRHEILSKLVEEGVQRFCSPYQASANKYCNDKFPGTIARRSKGFGNNVEVAWRCYEKASLLYSVYAECASNCGTTWYCPGGRRGTSTELDKRHYTEEEGIRQAIGSVDSPCSEVEVCLPKDENPPLCLDESGQISRTGGGPPSQPPEMQQPADRSDERGGGKEQSPGGEAQPDHPTKGGNIDLPEKSTSPEKTPKTEIHGDSTKATLEEGQQLTLTFISTKLDVAVGSCHSLVANFLDGFLKFQTGSNSAFDVVEVEEPAGPAVLTIGLGHKGRLAVVLDYTRLNAALGSAAYVVEDSGCSSSEEVSFQGVGSGATLVVTTLGESPTAVSA
glycan array binding signal (z-score) [1]: -0.232 | glycan array binding signal (z-score) [2]: -0.213 | glycan array binding signal (z-score) [3]: -0.138 | glycan array binding signal (z-score) [4]: -0.041 | glycan array binding signal (z-score) [5]: -0.233 | glycan array binding signal (z-score) (Gal(a1-3)Gal(b1-3)GlcNAc): -0.059 | glycan array binding signal (z-score) [6]: -0.014 | glycan array binding signal (z-score) (Gal(a1-3)GalNAc): -0.139 | glycan array binding signal (z-score) (Gal3S(b1-4)Glc): -0.149 | glycan array binding signal (z-score) (Gal3S6S(b1-4)GlcNAc): -0.228 | glycan array binding signal (z-score) (Gal4S6S(b1-4)GlcNAc): -0.218 | glycan array binding signal (z-score) (GlcNAc3Prop(b1-4)GlcNAc): -0.196 | glycan array binding signal (z-score) (Kdn(a2-3)Gal(b1-4)GlcNAc): -0.256 | glycan array binding signal (z-score) [7]: -0.307 | glycan array binding signal (z-score) (Neu5Ac(a2-3)Gal): -0.068 | glycan array binding signal (z-score) [8]: -0.19 | glycan array binding signal (z-score) [9]: 0.131 | glycan array binding signal (z-score) [10]: 4.31 | glycan array binding signal (z-score) [11]: 3.01 | glycan array binding signal (z-score) [12]: 6.25 | glycan array binding signal (z-score) [13]: -0.178 | glycan array binding signal (z-score) [14]: 5.43 | glycan array binding signal (z-score) [15]: -0.313 | glycan array binding signal (z-score) [16]: -0.268 | glycan array binding signal (z-score) [17]: -0.152 | glycan array binding signal (z-score) [18]: -0.294 | glycan array binding signal (z-score) [19]: 9.71

B2: exo-alpha-sialidase (Propionibacterium acnes), Q6A7G1 (protein)
chain: GSHMSGRAPAPVAATTQPKLVTGDITSTDQSGTNLFFGKKIVRNARGAIMKVDRTWPAAVPAPLPDVRADSSTRMLLGPVVDLAVNEHPEGVFYRIPALATASNGDLLASYDLRPGSAGDAPNPNSIVQRRSRDNGRTWGPQTVIHAGTPGRRKVGYSDPSYLVDPATGRILNFHVKSYDRGFATSEVGTDPDDRHVLHAEVSTSTDNGHTWTHRDITREITSDPTTRTRFVASGQGIALLHGPHAGRLIAQMTVRNSVGQQAQSIYSDDHGITWHAGNPVGRMMDENKVVELSDGTLMLNSRDAARSGRRKVAYSQDGGLTWGPVKLVDDLIDPTNNAQIIRAYPNARAGSAKARILLFTNARNATERVNGTLSVSCDDGRTWVSHQTYMPGEVGYTTAAVQSDGALGVLWERDGIRYSTIPMGWLNSVCPLAPSGRPTSGKPTSGTSLPPTAT
glycan array binding signal (z-score) [1]: -0.338 | glycan array binding signal (z-score) (Fuc(a1-2)Gal(b1-4)Glc): -0.361 | glycan array binding signal (z-score) (Fuc(a1-2)Gal(b1-4)Glc6S): -0.256 | glycan array binding signal (z-score) [20]: -0.343 | glycan array binding signal (z-score) [21]: -0.311 | glycan array binding signal (z-score) (Gal(a1-2)Gal): -0.331 | glycan array binding signal (z-score) [22]: -0.36 | glycan array binding signal (z-score) (Gal(a1-4)Gal(b1-4)Glc): -0.366 | glycan array binding signal (z-score) [23]: -0.337 | glycan array binding signal (z-score) [24]: -0.354 | glycan array binding signal (z-score) [25]: -0.353 | glycan array binding signal (z-score) (Gal3S(b1-3)GalNAc): -0.343 | glycan array binding signal (z-score) (Gal3S(b1-4)GlcNAc): -0.268 | glycan array binding signal (z-score) [26]: 3.6 | glycan array binding signal (z-score) [8]: 6.27 | glycan array binding signal (z-score) [27]: 3.54 | glycan array binding signal (z-score) [28]: 3.71 | glycan array binding signal (z-score) [29]: 0.022 | glycan array binding signal (z-score) [30]: 3.45 | glycan array binding signal (z-score) [31]: 4.39 | glycan array binding signal (z-score) [15]: 4.53 | glycan array binding signal (z-score) (Neu5Ac(a2-6)GalNAc): -0.072 | glycan array binding signal (z-score) [32]: 3.52 | glycan array binding signal (z-score) [33]: -0.196
